This note sets out measurements from PubChem BioAssay AID686948 (National Center for Advancing Translational Sciences (NCATS), 2013).

Activity calls are given as the source filed them. Calls come from the whole dose curve; as a rule, active = well fitted inhibition curve with a large enough effect; inactive = flat fitted curve, though single readings scatter.

The target in the assay is Tyrosine-protein kinase Yes (Homo sapiens) (UniProt P07947). The assay is described as follows: qHTS for small molecule inhibitors of Yes1 kinase: Confirmatory screen on the cherrypicks. Particulars: Recombinant Yes1, ADP-Glo luminescence, poly(E4Y) substrate. The source says:
The Src family of non-receptor protein tyrosine kinases contains nine members, including Yes1, Src, Fyn, Lyn, and […]. These kinases have important roles in a variety of cellular functions, such as cell proliferation, survival, and differentiation. Src, the most well characterized member of this family, has been previously identified as a proto-oncogene. […] In melanoma, it has been shown that Yes1, and not other family members, such as Src, is functionally involved in the malignant phenotype. Additionally, a recent study examining the downregulation of Yes1 by shRNA found significant effects on cell survival/growth for basal-like and Her2-positive breast cancers. […]
Two microliter of Yes1 enzyme (columns 1-2, 5-48; Millipore, Billerica, MA) are dispensed into Greiner, white solid-bottom 1536-well assay plates; columns 3 and 4 receive buffer without Yes1 as a control for maximum inhibition. […] The production of ADP is then quantified by the ADP-Glo Kit (Promega, Madison, WI). First, 2 uL of the first kit reagent is added, and the reaction is incubated for 45 minutes; then, 4 uL of the second kit reagent are added and the reaction is incubated for 30 minutes at which time the luminescence is read on a Viewlux plate reader (Perkin-Elmer, Waltham, MA). […]

Chain of Tyrosine-protein kinase Yes (Homo sapiens) (P07947 whole entry, looked up): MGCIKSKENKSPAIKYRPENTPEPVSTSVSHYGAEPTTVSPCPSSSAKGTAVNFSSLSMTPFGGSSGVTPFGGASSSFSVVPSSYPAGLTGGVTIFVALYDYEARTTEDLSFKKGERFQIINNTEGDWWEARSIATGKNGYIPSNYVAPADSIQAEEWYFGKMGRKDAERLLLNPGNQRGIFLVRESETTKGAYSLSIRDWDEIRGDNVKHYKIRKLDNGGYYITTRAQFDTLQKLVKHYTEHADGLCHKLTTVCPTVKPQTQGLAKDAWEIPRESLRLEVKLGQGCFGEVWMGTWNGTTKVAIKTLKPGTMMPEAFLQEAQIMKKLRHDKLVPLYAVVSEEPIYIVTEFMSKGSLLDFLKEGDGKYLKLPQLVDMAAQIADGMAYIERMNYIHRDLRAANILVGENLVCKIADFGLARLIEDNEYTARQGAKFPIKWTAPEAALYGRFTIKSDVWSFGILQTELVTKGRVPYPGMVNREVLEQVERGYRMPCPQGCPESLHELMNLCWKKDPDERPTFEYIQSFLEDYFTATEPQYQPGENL

For the compound `c1cc(-c2cnn3cc(-c4ccc(OCCN5CCCCC5)cc4)cnc23)ccn1`, the Potency is 0.196 µM (active).
